Assay outcomes deposited in PubChem by Broad Institute.
A selection: hits, their analogues and other compounds. The true share with any hit is near 2.1%.
ERAP1 inh – blocks human ERAP1 aminopeptidase activity | Q9NZ08 | recombinant ERAP1, Leu-AMC fluorescence, 60 min | inhibition, % at 10.7 µM | 0.15% of 340,000 active | AID 652197;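 active = mean replicate inhibition of at least 30%, or all replicates individually reaching that 30% level; inactive = mean below 30% and not every replicate reaching it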;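 also: 0% = neutral control wells and 100% = L-leucinethiol positive control wells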
CFTR F508del cor – correctors of CFTR F508del function in bronchial epithelial cells; AID 720511; activity (quench increase), % at 7.58 µM; CFBE cells, YFP halide quenching; stimulated with forskolin plus potentiator P3; % fluorescence drop versus neutral controls; 0.36% of 350,000 active;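 active = mean added fluorescence quench of at least 8% versus neutral control, with both replicates also reaching 8%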;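 also: cells transiently co-express mutant CFTR-F508del with the halide-sensitive YFP; corrector assay measuring rescue of mutant channel to the surface after 24 h compound exposure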
ARNT-TACC3 inh – disrupts binding between human ARNT and TACC3 | AID 623870 | inhibition, % at 9.99 µM | AlphaScreen His-ARNT PAS-B/GST-TACC3 binding, luminescence; TACC3 fragment carries E629A point mutation | 0.66% of 390,000 active;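 active = mean inhibition of replicates at least 50% and at least half of replicates each reaching 50%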;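 also: 0% = complete ARNT plus TACC3 wells and 100% = ARNT alone without TACC3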
PvdQ inh – blocks Pseudomonas aeruginosa PvdQ acylase activity | purified PvdQ acylase, fluorescence plate reader | inhibition, % at 10 µM | AID 488965 | 0.063% of 340,000 active; in the data active = inhibition above about 30%, passing the limit was not always enough;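 also: 0% = vehicle neutral wells and 100% = reference inhibitor wells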
Ecoli rRNA inh – selective bacterial rRNA inhibition in E. coli; E. coli WT GFP vs humanized-ribosome RFP mutants, fluorescence, 24 h; active compounds read low; DMSO median 0, no signal -100; GFP signal change (wild-type ribosome), % (no concentration beside the values); 1.6% of 350,000 active;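 active = significant combined selectivity score with lowered wild-type GFP, culture density cut under 30%, mutant RFP and density less affected; inactive = any of these conditions unmet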
* hit, by the source's call; ? = inconclusive; / = no result given.

SMILES | ERAP1 inh | CFTR F508del cor | ARNT-TACC3 inh | PvdQ inh | Ecoli rRNA inh
CCNCc1cc(Cl)c(OCc2ccccc2)c(OCC)c1 | 1 | 1 | -4 | -4 | -12
Cc1ccc(C)c(NC(=O)CCC(=O)N/N=C/c2cc([N+](=O)[O-])ccc2O)c1 | 0 | 9.9* | 49* | 14 | -6
C/C=C/c1cnc2c(c1)C(=O)N([C@@H](C)CO)C[C@H](C)[C@H](CN(C)Cc1ccc(F)cc1)O2 | 2 | -1 | / | / | -2
O=C(NC1CCCC1)N1CC2(C1)[C@H](c1ccccc1)[C@@H](CO)N2CC1CCOCC1 | -1 | 0 | / | / | 2
N#C/C(=C\c1ccc(O)c(O)c1)C(=O)N1CCc2ccccc21 | 2 | 3 | 10 | -2 | /
CCN(CC)c1ccc(/C=N/NC(=O)Cc2cccs2)c(O)c1 | / | / | 32* | 3 | /
Cc1cc(C)nc(N/N=C/C(Cl)=C/c2ccccc2)n1 | -1 | -1 | 3 | 7 | -26*
Cc1ccnc(N2C(=O)c3cccc4c([N+](=O)[O-])ccc(c34)C2=O)c1 | 1 | 23* | -5 | -12 | 70
Cc1nnc(NS(=O)(=O)c2ccc(N=Nc3ccc(N)nc3N)cc2)s1 | 5 | -1 | 57* | 10 | 2
COc1cc(NC(=O)COC(=O)/C=C/c2ccc(O)c(OC)c2)cc(OC)c1 | -2 | 0 | 2 | -1 | -29*
C[C@H]1CN([C@@H](C)CO)C(=O)c2cccc(NC(=O)NC3CCCCC3)c2O[C@H]1CN(C)Cc1ccc(Cl)c(Cl)c1 | -1 | 2 | -3 | / | -7
NNC(=O)c1nn(-c2ccc(Cl)cc2)cc1O | / | -33 | -5 | -15 | -19*
CCCCNc1cc(C(=O)O)cc(S(N)(=O)=O)c1Oc1ccccc1 | -1 | 8.6* | -39 | -8 | /
CCn1cc(/C=C/c2cc[n+](C)cc2)c2ccccc21 | 13 | 8 | -2 | -6 | 110
Cc1ccc(CSCC(=O)NCc2ccc3c(c2)OCO3)cc1 | / | -1 | -4 | -9 | -23*
CC(C(=O)NC1CCCC1)N1CCN(S(=O)(=O)c2ccc(C(C)(C)C)cc2)CC1 (stereo not given) | 2 | 13* | -8 | 2 | 3
CCc1cccc(NC(=S)Nc2cccc3ccccc23)c1 | 4 | 2 | 8 | -14 | -25*
CC(=O)N(C)C[C@@H]1Oc2ncc(C3=CCCC3)cc2C(=O)N([C@H](C)CO)C[C@@H]1C | 2 | -3 | 4 | / | 4
Cc1ccc(CNc2cc(C(=O)O)ccc2Cl)s1 | -2 | 1 | -6 | -11 | -33*
Cn1cc(CCCC(=O)NCc2ccc(F)cc2)c2ccccc21 | -1 | -2 | -3 | -1 | -37*
COc1cccc(N=Nc2ccc3cccnc3c2O)c1 | 3 | 8.3* | 1 | -15 | 11
O=c1cc(CSc2ccc(Cl)cc2)nc(-c2ccccc2)[nH]1 | -1 | -6 | 1 | -12 | 9
CCCN(Cc1ccccc1)C(=S)NC(=O)c1ccccc1[N+](=O)[O-] | -4 | 0 | 9 | -9 | -51*
O=C(Cc1ccncc1)NCC[C@@H]1CC[C@@H](NC(=O)Nc2ccc(F)cc2)[C@H](CO)O1 | -2 | 2 | / | / | -1
COc1cc(/C=N/Nc2nncn2N)ccc1OCc1c(C)no[n+]1[O-] | -4 | 1 | 6 | -6 | 0
SMILES | ERAP1 inh | CFTR F508del cor | ARNT-TACC3 inh | PvdQ inh | Ecoli rRNA inh
Cc1c(OC(C(=O)O)c2ccccc2)ccc2c(-c3ccccc3)cc(=O)oc12 (stereo not given) | 6 | 2 | -7 | 0 | -25*
C/C=C/c1cnc2c(c1)C(=O)N([C@H](C)CO)C[C@H](C)[C@@H](CN(C)C(=O)c1cnccn1)O2 | 0 | 1 | 0 | / | 3
O=C(C[C@H]1CC[C@H](NC(=O)Nc2ccc3c(c2)OCO3)[C@@H](CO)O1)NCc1ccc2c(c1)OCO2 | -1 | 0 | -6 | / | 1
CC(O)CNc1ncnc2nc[nH]c12 (stereo not given) | / | / | -22 | -10 | /
COc1ccc(Cl)cc1NC(=O)CN(C)C(=O)c1sc2ccccc2c1Cl | 3 | 0 | 0 | -3 | -1
COc1ccccc1N1CCN(C(=O)/C=C/c2cccc([N+](=O)[O-])c2)CC1 | 3 | 0 | -2 | -1 | 5
CC(C)CC#Cc1ccc2c(c1)O[C@H](CN(C)C(=O)Nc1ccccc1)[C@H](C)CN([C@@H](C)CO)S2(=O)=O | -1 | 1 | -1 | / | -2
O=C(O)C(=Cc1ccncc1)c1cccc2ccccc12 | 2 | -1 | / | / | -10
COc1ccc(Cl)cc1C(=O)NNC(=O)CCNS(=O)(=O)c1ccccc1 | 1 | 10* | 0 | -17 | -1
Cc1oc(-c2ccc(F)cc2)nc1CN(Cc1ccccn1)CC1CCCO1 (stereo not given) | 0 | 2 | 50* | 9 | -11
CC(C)Cc1ccc(C(C)C(=O)Nc2ccc(O)cc2)cc1 (stereo not given) | 3 | -1 | 0 | -10 | -27
CCc1ccc(-c2nc(C(N)=O)c3[nH]c(=O)n(-c4ccccc4OC)c3n2)cc1 | 0 | 8.9* | -1 | -7 | 3
Cc1ccnc(Nc2nc(-c3ccc(F)cc3)cs2)c1 | 1 | 5 | 11 | 9 | -36*
O=c1[nH]c(-c2ccccn2)nc2sc(-c3ccccc3)cc12 | 0 | -1 | 12 | -4 | -25
O=C(c1cc(F)ccc1F)C1CCCN(C(=O)CCc2cnccn2)C1 (stereo not given) | 9 | 3 | -14 | -9 | 11
O=C(Nc1nc(-c2ccc3c(c2)OCCO3)cs1)C1CCCC1 | 3 | 3 | 4 | -12 | -34*
Cc1nnc(N2C(=O)c3cccc4c([N+](=O)[O-])ccc(c34)C2=O)s1 | -1 | ? | -20 | -8 | 46
C=CCN(C(=O)c1csnn1)C(C(=O)NC1CCCC1)c1c(F)cccc1Cl (stereo not given) | 3 | 0 | / | 2 | -21*
CS(=O)(=O)N1CCCCN2[C@H](C1)[C@H](c1ccc(C#Cc3ccccn3)cc1)[C@@H]2CO | -2 | 1 | 9 | / | 6
CCn1cnc2c1c(=O)n(CC(=O)NCC(F)(F)F)c(=O)n2Cc1ccccc1 | 58* | -1 | -2 | 0 | 15
O=c1c2ccccc2sc2ccc(NCCCN3CCOCC3)cc12 | / | 0 | 2 | -12 | -2
COc1ccc(N=C(C)C2=C(O)CSC2=O)cc1 | 4 | 1 | -3 | 44* | -10
Cc1ccc(C)c(COC(=O)c2cccc(S(=O)(=O)N3CCCC3)c2)c1 | -1 | -5 | -6 | 3 | 1
NS(=O)(=O)c1ccc(NC(=O)N2c3ccccc3Sc3ccccc32)cc1 | -1 | 2 | 0 | 1 | -45*
Cc1ccccc1NC(=S)NCCc1c[nH]c2ccccc12 | -1 | / | 9 | -17 | -24*
